Laboratory results from PubChem BioAssay (NCI).
Values joined by “and” are separate entries in the source; they are usually repeats but may differ in a detail not shown here. Identical values can stand only once. Compounds without any hit were thinned out: in the full panel of roughly 83,000, 20% have a hit.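 The endpoint reported here, percent growth, reads 100 for growth as untreated, 0 for no net growth and -100 for all cells dead.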 Active and inactive are the calls of the source. The calls were made as follows: active = growth percent below 10; inactive = the rest.

Columns and labels:
Assay in all cases: NCI-60 one-dose screen, 48 h (100 = growth as untreated, 0 = no growth, -100 = all killed)
Details in all cases: 10 µM unless noted
DU-145 prostate = test system: DU-145 prostate
K-562 leukemia = test system: K-562 leukemia
MALME-3M melanoma = test system: MALME-3M melanoma
MDA-MB-231 breast = test system: MDA-MB-231 breast
RXF 393 renal = test system: RXF 393 renal
SF-268 CNS = test system: SF-268 CNS
SF-295 CNS = test system: SF-295 CNS
SF-539 CNS = test system: SF-539 CNS
UACC-257 melanoma = test system: UACC-257 melanoma
M14 melanoma = test system: M14 melanoma
HCT-15 colon = test system: HCT-15 colon
HT29 colon = test system: HT29 colon
SNB-75 CNS = test system: SNB-75 CNS
U251 CNS = test system: U251 CNS
PC-3 prostate = test system: PC-3 prostate
SK-MEL-5 melanoma = test system: SK-MEL-5 melanoma
UACC-62 melanoma = test system: UACC-62 melanoma
LOX IMVI melanoma = test system: LOX IMVI melanoma
SK-MEL-28 melanoma = test system: SK-MEL-28 melanoma
SNB-19 CNS = test system: SNB-19 CNS

Measured: growth

CC(=O)Nc1ccc2cc3ccc(NC(C)=O)cc3nc2c1
inactive: DU-145 prostate 64.5% and 38.2% | K-562 leukemia 66% and 98.4% | MALME-3M melanoma 134% and 94.6% | MDA-MB-231 breast 65% and 75.7% | RXF 393 renal 82.7% and 103% | SF-268 CNS 64.2% and 57% | SF-295 CNS 71.9% and 57.9% | SF-539 CNS 96.4% and 87.4% | UACC-257 melanoma 111% and 118% | M14 melanoma 88% and 87.8% | HCT-15 colon 103% and 106% | HT29 colon 97.3% and 90.1% | SNB-75 CNS 71.1% and 83.1% | U251 CNS 74.3% and 72.3% | PC-3 prostate 75.1% and 42.4% | SK-MEL-5 melanoma 92.2% and 105% | UACC-62 melanoma 82.2% and 85.7% | LOX IMVI melanoma 89% and 85.9% | SK-MEL-28 melanoma 110% and 139%

CC(O)(CC(=O)CC(=O)c1ccccc1)c1ccccc1 (stereo unspecified)
inactive: DU-145 prostate 143% and 102% | K-562 leukemia 91.2% | MALME-3M melanoma 113% and 96.5% | MDA-MB-231 breast 97.4% and 88.5% | RXF 393 renal 94.1% and 93.3% | SF-268 CNS 110% and 98.8% | SF-295 CNS 91.1% | SF-539 CNS 104% and 108% | UACC-257 melanoma 90.6% and 110% | M14 melanoma 96.1% and 96% | HCT-15 colon 70.2% and 69.4% | HT29 colon 105% and 111% | SNB-75 CNS 92.5% and 126% | SNB-19 CNS 95.8% and 99.9% | PC-3 prostate 80.9% | SK-MEL-5 melanoma 98.6% and 93.6% | UACC-62 melanoma 101% and 87.9% | LOX IMVI melanoma 110% and 82.3% | SK-MEL-28 melanoma 99.4% and 123%

COc1c(/C(C)=N/N=c2sc(C(C)=O)nn2-c2ccc(Cl)cc2)c(Oc2ccccc2)c(OC)c2occc12
inactive: DU-145 prostate 110% and 109% | K-562 leukemia 93.9% and 101% | MALME-3M melanoma 102% and 101% | MDA-MB-231 breast 107% and 101% | RXF 393 renal 113% | SF-268 CNS 101% and 87% | SF-295 CNS 95.8% and 105% | SF-539 CNS 103% and 93.7% | UACC-257 melanoma 106% and 113% | M14 melanoma 113% and 96.2% | HCT-15 colon 102% and 92.6% | HT29 colon 108% and 86.1% | SNB-75 CNS 80.6% and 90.1% | SNB-19 CNS 96.1% and 98.1% | PC-3 prostate 102% and 88% | SK-MEL-5 melanoma 100% and 103% | UACC-62 melanoma 96.1% and 84.7% | LOX IMVI melanoma 91.8% and 96% | SK-MEL-28 melanoma 112%

Cc1cc(C)c(N)c(Br)c1
inactive: DU-145 prostate 122% and 109% | K-562 leukemia 107% and 96.5% | MALME-3M melanoma 105% and 95.4% | MDA-MB-231 breast 112% and 98.8% | RXF 393 renal 116% and 103% | SF-268 CNS 105% and 103% | SF-295 CNS 127% and 110% | SF-539 CNS 108% and 92.9% | UACC-257 melanoma 106% and 105% | M14 melanoma 103% | HCT-15 colon 106% and 95.4% | HT29 colon 102% and 90.4% | SNB-75 CNS 83.3% and 74.5% | SNB-19 CNS 107% and 94.7% | PC-3 prostate 102% and 91.9% | SK-MEL-5 melanoma 103% and 96.3% | UACC-62 melanoma 108% and 94.5% | LOX IMVI melanoma 106% and 96.4% | SK-MEL-28 melanoma 110% and 102%

CC(/C=N/N1C(=O)c2ccccc2C1=O)c1ccccc1 (stereo unspecified)
inactive: DU-145 prostate 115% | K-562 leukemia 106% | MALME-3M melanoma 101% | MDA-MB-231 breast 108% | RXF 393 renal 101% | SF-268 CNS 117% | SF-295 CNS 90.9% | SF-539 CNS 106% | UACC-257 melanoma 90.5% | M14 melanoma 108% | HCT-15 colon 98.2% | HT29 colon 108% | SNB-75 CNS 83% | SNB-19 CNS 95.9% | PC-3 prostate 102% | SK-MEL-5 melanoma 99.4% | UACC-62 melanoma 111% | LOX IMVI melanoma 98.3% | SK-MEL-28 melanoma 103%

CN(C)c1ccc(C(Cc2ccc3ccccc3n2)Cc2ccc3ccccc3n2)cc1
0.736% (active) and 59.7% (inactive): HT29 colon
inactive: DU-145 prostate 81.9% | K-562 leukemia 29.8% and 85.6% | MALME-3M melanoma 64.8% and 106% | MDA-MB-231 breast 58.2% and 64% | RXF 393 renal 73.6% and 85.5% | SF-268 CNS 68.3% and 95.3% | SF-295 CNS 24.7% and 64.9% | SF-539 CNS 67.6% and 106% | UACC-257 melanoma 32.4% and 99% | M14 melanoma 27.2% and 75.5% | HCT-15 colon 51.1% and 78.8% | SNB-19 CNS 61% and 89.3% | PC-3 prostate 16% and 61.5% | SK-MEL-5 melanoma 19.8% and 76.7% | UACC-62 melanoma 44.5% and 73% | LOX IMVI melanoma 31.3% and 81.8% | SK-MEL-28 melanoma 74.9% and 92.8%

O=C(O)CCCCc1ccc([N+](=O)[O-])cc1
inactive: DU-145 prostate 106% and 114% | K-562 leukemia 83.7% and 103% | MALME-3M melanoma 102% and 106% | MDA-MB-231 breast 112% and 95% | RXF 393 renal 116% and 148% | SF-268 CNS 98.9% and 115% | SF-295 CNS 113% | SF-539 CNS 94.3% and 102% | UACC-257 melanoma 125% and 97.8% | M14 melanoma 102% and 104% | HCT-15 colon 101% | HT29 colon 105% and 98.1% | SNB-75 CNS 98.7% and 89.7% | SNB-19 CNS 101% and 105% | PC-3 prostate 88.5% and 86.5% | SK-MEL-5 melanoma 107% and 105% | UACC-62 melanoma 104% and 90.4% | LOX IMVI melanoma 92.7% and 107% | SK-MEL-28 melanoma 113% and 107%

CCOc1ccc2nc3cc(N)ccc3c(N)c2c1
inactive: DU-145 prostate 64.2% and 67.6% | K-562 leukemia 113% and 57.9% | MDA-MB-231 breast 86.5% | RXF 393 renal 55.5% and 43.2% | SF-295 CNS 30.4% and 16.5% | SF-539 CNS 34.9% and 31.7% | UACC-257 melanoma 62.3% and 67.3% | M14 melanoma 90.3% and 75.8% | HCT-15 colon 107% and 90% | HT29 colon 75.7% and 60.7% | SNB-75 CNS 47.6% | PC-3 prostate 61.8% and 75.6% | SK-MEL-5 melanoma 43.2% | UACC-62 melanoma 73.8% | LOX IMVI melanoma 82.5% | SK-MEL-28 melanoma 75.5% and 89.8%
active: MALME-3M melanoma -18.6% and -14.8% | SF-268 CNS -39.5% and -36.7% | U251 CNS -12.6% and 5.58%
